The results in this text go back to the supplement of paper PMC11732987, “Enantioselective OTUD7B fragment discovery through chemoproteomics screening and high-throughput optimisation” (Communications Chemistry, 2025).

Molecules are shown by their SMILES. Unmarked numbers belong to inactive results.

Test in all cases: log2 ratio of Biotin-Ahx-Ub-VS probe labelling (fragment/DMSO); higher = less target engagement (more negative = stronger competition), active = hit call of the paper (q ≤ 0.05, log2 ratio ≤ -1)
What all share (conditions): compound concentration: 200 uM; treatment time: 3 h

The target of one assay is T1, USP19 (UniProt O94966).
T1 sequence (whole entry): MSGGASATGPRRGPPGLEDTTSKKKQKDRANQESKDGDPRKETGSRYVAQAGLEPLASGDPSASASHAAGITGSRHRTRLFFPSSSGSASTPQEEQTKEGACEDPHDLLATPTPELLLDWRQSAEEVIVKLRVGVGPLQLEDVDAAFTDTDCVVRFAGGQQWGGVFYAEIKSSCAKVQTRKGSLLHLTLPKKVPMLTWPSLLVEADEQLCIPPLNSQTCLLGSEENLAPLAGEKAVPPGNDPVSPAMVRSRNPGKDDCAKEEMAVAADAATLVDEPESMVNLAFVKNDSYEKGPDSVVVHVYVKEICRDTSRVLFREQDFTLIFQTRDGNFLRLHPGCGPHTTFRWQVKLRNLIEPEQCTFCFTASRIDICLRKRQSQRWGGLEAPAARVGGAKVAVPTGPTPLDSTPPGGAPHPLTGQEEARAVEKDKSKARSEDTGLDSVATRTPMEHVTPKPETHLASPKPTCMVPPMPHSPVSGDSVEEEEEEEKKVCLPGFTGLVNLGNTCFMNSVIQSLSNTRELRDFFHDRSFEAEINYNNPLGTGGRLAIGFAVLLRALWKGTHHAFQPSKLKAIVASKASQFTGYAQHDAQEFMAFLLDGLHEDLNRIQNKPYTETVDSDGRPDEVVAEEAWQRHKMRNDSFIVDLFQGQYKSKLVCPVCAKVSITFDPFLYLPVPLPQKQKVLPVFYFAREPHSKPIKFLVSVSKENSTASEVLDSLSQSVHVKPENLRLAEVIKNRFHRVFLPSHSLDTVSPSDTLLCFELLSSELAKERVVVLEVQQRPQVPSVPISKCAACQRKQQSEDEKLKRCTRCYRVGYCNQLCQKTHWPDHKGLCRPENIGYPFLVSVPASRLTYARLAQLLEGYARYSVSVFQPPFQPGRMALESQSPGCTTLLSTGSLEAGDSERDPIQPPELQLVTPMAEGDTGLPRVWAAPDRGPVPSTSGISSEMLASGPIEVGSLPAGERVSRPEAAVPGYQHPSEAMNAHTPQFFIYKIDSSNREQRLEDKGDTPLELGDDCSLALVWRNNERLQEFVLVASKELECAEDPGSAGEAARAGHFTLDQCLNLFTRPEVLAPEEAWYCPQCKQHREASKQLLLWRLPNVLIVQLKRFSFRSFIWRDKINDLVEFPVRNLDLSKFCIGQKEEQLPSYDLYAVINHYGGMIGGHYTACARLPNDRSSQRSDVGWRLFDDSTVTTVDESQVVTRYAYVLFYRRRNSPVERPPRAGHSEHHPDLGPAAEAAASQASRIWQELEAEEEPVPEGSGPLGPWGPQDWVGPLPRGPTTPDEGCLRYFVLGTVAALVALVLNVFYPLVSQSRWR
The essentials:
(§1)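 Average log2 ratios of fragment over vehicle were obtained by unpaired t-test from global-median-normalised Spectronaut label-free quantities. Proteins with ≥2 unique peptides were included. HEK293T lysate (495 µg per sample) was treated in triplicate with fragment at 200 µM or vehicle for 3 h, then with Biotin-Ahx-Ub-VS at 0.5 µM final for 1 h, and labelled DUBs were NeutrAvidin-enriched and run by diaPASEF LC-MS/MS.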

The target in the next assay is T2, USP22 (UniProt Q9UPT9).
T2 sequence (whole entry): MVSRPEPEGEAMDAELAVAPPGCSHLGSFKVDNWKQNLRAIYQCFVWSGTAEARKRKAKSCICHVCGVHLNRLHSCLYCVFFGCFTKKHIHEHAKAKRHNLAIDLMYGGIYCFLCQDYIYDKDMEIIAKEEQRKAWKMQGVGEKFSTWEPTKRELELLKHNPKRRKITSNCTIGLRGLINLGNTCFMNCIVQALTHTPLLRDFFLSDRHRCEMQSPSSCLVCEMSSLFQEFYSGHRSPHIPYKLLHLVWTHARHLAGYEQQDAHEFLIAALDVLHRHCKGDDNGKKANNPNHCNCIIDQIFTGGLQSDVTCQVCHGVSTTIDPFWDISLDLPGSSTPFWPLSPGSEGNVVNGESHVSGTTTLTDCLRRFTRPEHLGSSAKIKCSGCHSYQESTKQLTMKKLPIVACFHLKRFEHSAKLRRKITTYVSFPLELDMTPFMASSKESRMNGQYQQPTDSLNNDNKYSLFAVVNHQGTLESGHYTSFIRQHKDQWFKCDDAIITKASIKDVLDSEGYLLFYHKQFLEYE
In outline: as §1

Another assay concerns the target USP24 (UniProt Q9UPU5). In outline:
as §1

In the next assay the target is T3, USP25 (UniProt Q9UHP3).
T3 sequence (whole entry): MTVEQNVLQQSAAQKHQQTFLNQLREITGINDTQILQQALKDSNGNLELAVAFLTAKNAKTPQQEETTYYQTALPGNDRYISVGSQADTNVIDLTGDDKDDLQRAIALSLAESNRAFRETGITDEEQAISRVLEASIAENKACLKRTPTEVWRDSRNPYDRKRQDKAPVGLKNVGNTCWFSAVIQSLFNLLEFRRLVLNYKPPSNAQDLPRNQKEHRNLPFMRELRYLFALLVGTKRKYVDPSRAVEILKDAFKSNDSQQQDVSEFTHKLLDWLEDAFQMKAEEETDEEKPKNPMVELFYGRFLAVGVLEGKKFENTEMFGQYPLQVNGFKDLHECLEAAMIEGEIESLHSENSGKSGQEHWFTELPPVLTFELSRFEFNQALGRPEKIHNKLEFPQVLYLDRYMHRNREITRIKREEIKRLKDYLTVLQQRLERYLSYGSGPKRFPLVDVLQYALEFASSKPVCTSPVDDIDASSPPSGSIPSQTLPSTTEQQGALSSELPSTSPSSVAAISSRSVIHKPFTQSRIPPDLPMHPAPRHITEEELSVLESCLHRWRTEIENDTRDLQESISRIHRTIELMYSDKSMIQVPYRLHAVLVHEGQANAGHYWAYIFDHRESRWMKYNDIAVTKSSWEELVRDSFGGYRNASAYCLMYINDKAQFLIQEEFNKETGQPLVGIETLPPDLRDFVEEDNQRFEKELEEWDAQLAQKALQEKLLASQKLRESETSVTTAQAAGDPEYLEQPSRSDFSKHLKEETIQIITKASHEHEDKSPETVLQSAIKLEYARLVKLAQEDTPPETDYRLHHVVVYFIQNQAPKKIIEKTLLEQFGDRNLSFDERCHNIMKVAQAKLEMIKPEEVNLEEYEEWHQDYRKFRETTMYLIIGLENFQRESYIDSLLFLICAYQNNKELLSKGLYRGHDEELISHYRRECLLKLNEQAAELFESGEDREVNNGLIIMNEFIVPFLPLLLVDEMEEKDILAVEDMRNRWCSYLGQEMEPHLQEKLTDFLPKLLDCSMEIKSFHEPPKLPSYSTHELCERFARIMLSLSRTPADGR
In outline: as §1

The next assay concerns the target T4, USP28 (UniProt Q96RU2).
T4 sequence (whole entry): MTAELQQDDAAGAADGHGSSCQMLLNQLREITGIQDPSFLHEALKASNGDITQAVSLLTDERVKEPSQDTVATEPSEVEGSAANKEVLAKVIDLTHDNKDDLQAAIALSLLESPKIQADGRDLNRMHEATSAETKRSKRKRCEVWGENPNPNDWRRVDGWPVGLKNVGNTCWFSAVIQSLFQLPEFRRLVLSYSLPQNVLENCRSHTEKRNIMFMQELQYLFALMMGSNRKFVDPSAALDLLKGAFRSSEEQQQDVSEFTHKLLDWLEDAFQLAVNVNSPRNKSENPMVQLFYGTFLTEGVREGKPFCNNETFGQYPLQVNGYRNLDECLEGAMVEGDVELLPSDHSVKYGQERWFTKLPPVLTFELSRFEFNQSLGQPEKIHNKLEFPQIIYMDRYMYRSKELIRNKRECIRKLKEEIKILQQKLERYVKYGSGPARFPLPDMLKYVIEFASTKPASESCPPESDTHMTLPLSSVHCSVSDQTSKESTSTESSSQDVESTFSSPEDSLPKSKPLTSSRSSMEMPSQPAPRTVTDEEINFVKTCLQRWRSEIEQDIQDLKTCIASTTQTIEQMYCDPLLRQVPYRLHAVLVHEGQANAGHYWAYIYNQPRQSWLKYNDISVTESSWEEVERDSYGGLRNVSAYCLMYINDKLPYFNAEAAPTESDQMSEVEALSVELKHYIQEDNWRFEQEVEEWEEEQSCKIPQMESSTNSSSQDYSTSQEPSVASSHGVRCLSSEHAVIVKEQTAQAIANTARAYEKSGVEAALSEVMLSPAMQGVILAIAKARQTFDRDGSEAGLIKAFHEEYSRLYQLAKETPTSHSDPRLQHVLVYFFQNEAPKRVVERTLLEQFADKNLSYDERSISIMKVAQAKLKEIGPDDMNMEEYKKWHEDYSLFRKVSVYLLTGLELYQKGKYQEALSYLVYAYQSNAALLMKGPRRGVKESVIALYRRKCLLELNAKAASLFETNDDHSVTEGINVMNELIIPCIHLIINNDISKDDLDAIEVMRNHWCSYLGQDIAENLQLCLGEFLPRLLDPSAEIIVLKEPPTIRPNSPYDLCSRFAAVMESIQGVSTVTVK
In outline: as §1

USP24, sequence (Q9UPU5 whole entry): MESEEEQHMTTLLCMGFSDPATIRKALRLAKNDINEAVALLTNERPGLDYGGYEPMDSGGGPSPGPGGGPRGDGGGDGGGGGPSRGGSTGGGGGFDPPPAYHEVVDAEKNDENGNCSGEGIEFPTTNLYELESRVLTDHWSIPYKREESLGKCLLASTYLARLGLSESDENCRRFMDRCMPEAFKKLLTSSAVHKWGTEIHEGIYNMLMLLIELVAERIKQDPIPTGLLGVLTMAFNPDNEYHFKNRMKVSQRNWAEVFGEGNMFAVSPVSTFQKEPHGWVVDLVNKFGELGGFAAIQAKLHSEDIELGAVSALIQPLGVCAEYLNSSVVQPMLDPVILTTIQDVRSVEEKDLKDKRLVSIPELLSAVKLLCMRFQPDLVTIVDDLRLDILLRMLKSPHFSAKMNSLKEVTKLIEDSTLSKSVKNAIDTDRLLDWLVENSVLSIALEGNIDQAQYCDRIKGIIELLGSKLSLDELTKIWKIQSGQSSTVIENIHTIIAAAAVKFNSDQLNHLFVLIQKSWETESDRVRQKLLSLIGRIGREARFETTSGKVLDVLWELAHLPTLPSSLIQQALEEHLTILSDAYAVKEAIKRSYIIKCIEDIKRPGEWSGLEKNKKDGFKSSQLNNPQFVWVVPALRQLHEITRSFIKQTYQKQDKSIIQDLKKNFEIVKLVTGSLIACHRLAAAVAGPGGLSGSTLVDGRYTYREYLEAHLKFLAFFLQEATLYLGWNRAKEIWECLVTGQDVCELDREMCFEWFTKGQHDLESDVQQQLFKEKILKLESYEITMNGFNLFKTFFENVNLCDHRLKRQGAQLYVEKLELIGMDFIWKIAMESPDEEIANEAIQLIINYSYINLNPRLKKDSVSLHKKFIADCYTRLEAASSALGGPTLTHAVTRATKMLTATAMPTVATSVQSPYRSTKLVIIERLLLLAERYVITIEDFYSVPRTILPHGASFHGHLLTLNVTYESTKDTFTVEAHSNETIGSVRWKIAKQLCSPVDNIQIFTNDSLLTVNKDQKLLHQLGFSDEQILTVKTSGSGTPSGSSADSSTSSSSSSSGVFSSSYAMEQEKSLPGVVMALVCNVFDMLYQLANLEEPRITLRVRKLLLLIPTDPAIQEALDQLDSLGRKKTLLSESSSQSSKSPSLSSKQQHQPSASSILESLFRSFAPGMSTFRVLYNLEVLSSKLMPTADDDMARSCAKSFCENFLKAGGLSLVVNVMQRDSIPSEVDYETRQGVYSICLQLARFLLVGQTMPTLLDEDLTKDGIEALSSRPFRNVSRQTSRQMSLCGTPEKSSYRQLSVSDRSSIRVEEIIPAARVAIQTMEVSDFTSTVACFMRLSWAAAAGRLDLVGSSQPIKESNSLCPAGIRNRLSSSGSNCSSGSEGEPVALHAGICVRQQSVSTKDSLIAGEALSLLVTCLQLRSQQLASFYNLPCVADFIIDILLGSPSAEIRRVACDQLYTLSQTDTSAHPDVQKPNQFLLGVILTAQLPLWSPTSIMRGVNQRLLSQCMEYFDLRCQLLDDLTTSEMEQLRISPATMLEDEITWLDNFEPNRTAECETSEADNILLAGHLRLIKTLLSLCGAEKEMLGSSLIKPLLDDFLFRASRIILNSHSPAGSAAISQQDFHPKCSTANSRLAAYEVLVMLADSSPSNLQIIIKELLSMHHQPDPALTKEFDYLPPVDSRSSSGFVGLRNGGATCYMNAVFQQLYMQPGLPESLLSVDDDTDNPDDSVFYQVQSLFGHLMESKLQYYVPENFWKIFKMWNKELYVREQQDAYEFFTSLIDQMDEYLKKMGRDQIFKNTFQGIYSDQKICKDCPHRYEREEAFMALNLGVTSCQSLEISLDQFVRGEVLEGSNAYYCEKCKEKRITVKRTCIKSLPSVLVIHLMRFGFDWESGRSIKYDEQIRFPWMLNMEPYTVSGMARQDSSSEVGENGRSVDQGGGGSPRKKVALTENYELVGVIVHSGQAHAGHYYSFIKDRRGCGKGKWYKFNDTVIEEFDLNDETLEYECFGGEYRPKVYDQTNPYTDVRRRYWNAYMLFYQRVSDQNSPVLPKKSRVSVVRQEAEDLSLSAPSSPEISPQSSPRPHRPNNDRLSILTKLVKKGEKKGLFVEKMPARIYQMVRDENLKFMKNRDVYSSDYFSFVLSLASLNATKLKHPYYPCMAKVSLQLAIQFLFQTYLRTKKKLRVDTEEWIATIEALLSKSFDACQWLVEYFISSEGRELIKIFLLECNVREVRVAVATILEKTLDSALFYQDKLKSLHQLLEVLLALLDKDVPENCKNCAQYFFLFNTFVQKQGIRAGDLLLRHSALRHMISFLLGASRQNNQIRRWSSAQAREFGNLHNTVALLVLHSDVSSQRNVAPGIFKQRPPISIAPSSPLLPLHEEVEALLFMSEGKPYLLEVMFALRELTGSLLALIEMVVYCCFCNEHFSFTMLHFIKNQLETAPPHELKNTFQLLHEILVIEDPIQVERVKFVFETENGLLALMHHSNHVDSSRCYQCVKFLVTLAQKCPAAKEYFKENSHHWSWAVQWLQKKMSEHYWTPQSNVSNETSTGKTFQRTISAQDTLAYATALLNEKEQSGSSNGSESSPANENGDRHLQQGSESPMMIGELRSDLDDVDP

As for `O=C(CCl)N1CCOC(CCc2ccccc2)C1` (stereo not given), the “log2 ratio of Biotin-Ahx-Ub-VS probe labelling” value in the assay with USP19 is -0.687; with USP22, -0.0816; with USP24 it was -1.37 (active); with USP25 it was -0.497; with USP28 it was -0.802.
